TRb-SRC2 inh = qHTS for Inhibitors of the Interaction of Thyroid Hormone Receptor and Steroid Receptor Coregulator 2; Thyroid hormone receptor beta (Homo sapiens), P10828; TRbeta-SRC2 peptide binding, fluorescence polarization; receptor liganded with 1 µM T3; Potency, µM (highest dose often 106 µM), for inactives: top-dose activity change, negative = inhibition, actives largely listed as inhibitors; hit rate 0.065% among 280,000; AID 1469, 2008;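 note: potency is the fitted concentration of half-maximal effect; plate controls were bound peptide for no effect and peptide without receptor for full effect; nearly all actives have a fitted effect of over 50% in size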
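Human TRb LBD (0.6 uM) plus Texas Red-labeled SRC2 peptide (20 nM), 1uM T3, 5% DMSO, 5 hr at ambient temperature. Decreased polarization (555/632 nm) flags inhibition; data normalized to free and bound peptide controls.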
HTT aggregate = qHTS Multiplex Assay to Identify Dual Action Probes in a Cell Model of Huntington: Aggregate Formation (GFP); Potency, µM (top dose mostly 46.1 µM), inactives show top-dose activity change, negative = inhibition, most hits filed as inhibitors; PC12 HttQ103-GFP aggregates, Acumen cytometry, 40 h; hit rate 1.1% among 220,000; AID 1688, 2009; note: potency is the fitted concentration of half-maximal effect; % is set by controls: 0 for no effect and ±100 for the full control effect; nearly all actives have a fitted effect of over 60% in size
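Multiplexed with ATP-based cell death, this channel scores GFP aggregates in PC12 cells expressing inducible HTTex1-Q103-GFP. Induction used 100 nM tebufenozide; compounds were tested in concentration series.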
Coupling enz = qHTS Assay for Inhibitors of Fructose-1,6-bisphosphate Aldolase from Giardia Lamblia: Coupling assay counterscreen; hit rate 0.67% among 290,000; AID 2472, 2010; coupling enzyme system counterscreen, AmpLite Red fluorescence; activity change, negative = inhibition, % at 58.2 µM, hits read low; in the data active = activity change below about -30%; note: % is set by controls: 0 for no effect and ±100 for the full control effect
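Coupling enzymes only (glyceraldehyde-3-phosphate) + compound, at 57.5 uM final, 10 min RT; add substrate/coupling/AmpLite Red mix, 20 min RT; fluorescence ex 525/em 598 nm. Actives flag coupling-system interference.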
TexasRed fluor = Total Fluorescence Counterscreen for Inhibitors of the Interaction of Thyroid Hormone Receptor and Steroid Receptor Coregulator 2; TRb/SRC2 Texas Red total fluorescence interference; Potency, µM (highest dose often 106 µM), inactives show at the top dose fluorescence change, negative = quenching; hit rate 0.29% among 280,000; AID 1479, 2009; active = well fitted curve in either direction with a large enough effect; inconclusive = small, poorly fitted or top-dose-only effect; note: potency is the fitted concentration of half-maximal effect; % is set by controls: 0 for no effect and ±100 for the full control effect
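Flags fluorescent or light-absorbing compounds by total fluorescence, S + 2P, at 555 nm excitation and 632 nm emission. Mixture: 20 nM Texas Red SRC2 peptide, 0.6 uM human TRb LBD, 1 uM T3, 5% DMSO; compound exposure 5 h at ambient temperature.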
HTT ATP protect = qHTS Multiplex Assay to Identify Dual Action Probes in a Cell Model of Huntington: Cytoprotection (ATP); Potency, µM (doses to about 56.4 µM), for the others: cytoprotection (ATP increase), usual class: activators; hit rate 0.14% among 230,000; AID 1471, 2008; PC12 HTT-Q103 induced, cytoprotection, ATP luminescence, 40 h; note: potency is the fitted concentration of half-maximal effect; % of control where 0% means no effect; nearly all actives have a fitted effect of over 45% in size
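Huntington model: PC12 line, ecdysone-inducible HTTQ103 exon1–GFP, tebufenozide 100 nM. Test articles in a dose series. Endpoint luminescence from cellular ATP.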
KDM4E inh = qHTS Assay for Inhibitors of Human Jumonji Domain Containing 2E (JMJD2E) | JMJD2E catalytic domain, FDH-coupled NADH fluorescence (FDH is formaldehyde dehydrogenase) | hit rate 1.6% among 230,000 | Potency, µM (top dose mostly 57.1 µM), for the others: top-dose activity change, negative = inhibition, hits mostly inhibitors; active = well fitted inhibition curve with a large enough effect, not every such curve was filed as active; inconclusive = small, poorly fitted or top-dose-only effect, or another doubt; inactive = no such curve, though single readings can be large or run the other way;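 note: potency is the fitted concentration of half-maximal effect; 0% = wells with enzyme and -100% = buffer wells without enzyme; nearly all actives have a fitted effect of over 50% in size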
Target sequence (B2RXH2 1-337 limits assumed): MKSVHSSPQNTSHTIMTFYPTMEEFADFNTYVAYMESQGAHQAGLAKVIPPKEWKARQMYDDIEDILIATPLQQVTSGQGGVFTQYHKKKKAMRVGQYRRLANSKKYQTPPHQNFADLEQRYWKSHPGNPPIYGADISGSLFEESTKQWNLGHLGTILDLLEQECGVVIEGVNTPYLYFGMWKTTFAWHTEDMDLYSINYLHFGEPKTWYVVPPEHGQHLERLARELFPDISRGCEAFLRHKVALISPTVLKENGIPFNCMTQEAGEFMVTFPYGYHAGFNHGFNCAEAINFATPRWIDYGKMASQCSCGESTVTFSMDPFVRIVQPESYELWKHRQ
* = called active by the depositor; ? = inconclusive; nt = no result shown; [ ] = another dose, or the depositor's remark. Only some compounds are listed: those with a hit (about 2% of all), similar ones and a draw of the others. Unless noted, calls come from the whole dose curve; as a rule, active = well fitted curve in the direction sought with a large enough effect; inconclusive = small, poorly fitted or top-dose-only effect, or another doubt; inactive = no such curve, though single readings can be large; an effect the other way counts as inactive or inconclusive.

SMILES	TRb-SRC2 inh	HTT aggregate	Coupling enz	TexasRed fluor	HTT ATP protect	KDM4E inh
O=C(Cn1cc(SCc2ccc(Cl)cc2)c2ccccc21)N1CCCC1	-3.1%	nt	nt	-3.1%	nt	nt
CCc1ccc(NC(=S)Nc2cccc3cnccc23)cc1	7.1%	-27.0%	-49.2*	-4.2%	-27.8%	?
c1cn(-c2ncnc3sc4c(c23)CCCC4)cn1	4.3%	11.2µM*	9.5	2.2%	19.6%[10 µM]	?
CCCN(CCC)S(=O)(=O)c1ccc(C(=O)Nc2nnc(-c3cc(OC)cc(OC)c3)o2)cc1	-0.7%	6.31µM*	0.1	3.1%	-3.2%[10 µM]	11.3%
Clc1cccc(Cl)c1CNC1CCCC1	-7.2%	0.112µM*	1.5	-6.2%	-7.6%	-0.7%
CCNc1nc(N)nc(Cl)n1	-4.3%[201 µM]	nt	nt	-5.2%[201 µM]	nt	nt
CC(=O)O[C@@H]1[C@@H](O)CN[C@@H]1Cc1ccccc1	-1.2%	nt	-1.2	-1.7%	nt	nt
c1cncc(C(c2nnnn2C2CCCCC2)N2CCCCC2)c1 (centres undefined)	-0.1%	-5.1%[9.22 µM]	0.6	-1.2%	-5.5%[10 µM]	-11.2%
CCC(=O)N1CCc2cc(Br)cc(S(=O)(=O)N3CCCC(C(=O)N(C)c4ccc(Br)cc4)C3)c21 (centres undefined)	-4.3%	nt	nt	178µM*[quencher]	nt	nt
COC(=O)c1c(-c2cccs2)csc1NC(=O)COc1c(C)ccc(C)c1C	-2.1%	nt	nt	-3.5%	nt	nt
CCCCN(CC)S(=O)(=O)c1ccc(C(=O)Nc2nnc(-c3ccccc3Cl)o2)cc1	-5.1%	10µM*	18.2	2.0%	-9.7%[10 µM]	-24.9%
CCOC(=O)C(C(=O)OCC)c1cc(Br)c2noc3c2c1C(=O)c1ccccc1-3	-4.9%	?	-64.0*	-8.8%	-87.2%	?
CCOc1cccc(NC(=O)C2CC(=O)N(CC)C(=Nc3ccc(F)cc3)S2)c1 (centres undefined)	0.0%	nt	nt	-2.4%	nt	nt
CCCCC1=CC2=CC(=O)C(C)(OC(=O)CCC(=O)OC)C(=O)C2=CO1 (centres undefined)	-0.8%	nt	0.1	1.3%	nt	3.9%
CCCS(=O)(=O)N1CC(=O)N(c2cc(C)ccc2C)C(C)(C(=O)NC2CCCCCC2)C1 (centres undefined)	-9.8%	nt	nt	25.1µM*[quencher]	nt	nt
O=C(NCc1ccccc1F)C1CCN(Cc2cc3ccccc3n2Cc2cccc(Cl)c2)CC1	0.6%	nt	nt	3.4%	nt	nt
CN(Cc1nc(-c2cccnc2)no1)S(=O)(=O)c1ccc(Br)cc1	-3.8%	22.4µM*	-2.0	-6.5%	-18.5%[10 µM]	-1.6%
Cc1cc(C)c(NC(=O)Cn2c(=O)n(CCC(=O)N3CCc4ccccc4C3)c(=O)c3ccccc32)c(C)c1	-1.1%	nt	nt	3.9%	nt	nt
C=CCN1CCc2c(cc(O)c(O)c2Br)[C@@H](c2ccccc2)C1	3.2%	nt	nt	0.9%	-40.9%	14.1µM*
C=CCn1c(=S)[nH]c2scc(-c3ccc(C)o3)c2c1=O	5.7%	22.4µM*	4.6	-1.8%	-5.1%[10 µM]	7.9%
COc1ccc(C)cc1C(=O)CCC(=O)Nc1ccccc1N1CCOCC1	-10.3%	12.6µM*	0.3	-2.8%	17.0%[10 µM]	-22.4%
CC(C)(C=O)C1=CC(=O)c2ccccc2C1=O	-9.3%	?	-63.2*	?	-44.6%[10 µM]	4.1%
CCCn1c(-c2ccc(F)cc2)nc2c(N3CCN(CCn4ccnc4)CC3)nc(C)nc21	3.1%	nt	1.9	0.6%	-40.0%	?
CCc1ccccc1NC(=O)CSc1nncn2c1cc1oc(C)cc12	9.5%	nt	nt	-1.9%	nt	nt
CCC12CN3CC(CC)(CN(C1)C3c1c(O)ccc3ccccc13)C2=O (centres undefined)	?	-31.0%	-35.8*	?	?	12.6µM*
COc1cc(C2N(c3cccc(Cl)c3)C(=O)C3CCCN32)cc(OC)c1OC (centres undefined)	0.8%	2.0%	0.4	0.5%	-1.8%	-10.1%

Source: PubChem (National Center for Advancing Translational Sciences (NCATS))
